High-throughput results from PubChem.
Rows were chosen to be rich in hits. Some 27% of all compounds tested hit in one or more screens of this group.
CYP2C19 inh – blocks human cytochrome P450 2C19 | CYP2C19 Supersomes, luciferin-H EGE luminescence, 30 min | AID 778 | inhibition, % at 5 µM | P33261 | 21% of 96,000 active;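 active = CYP2C19 inhibition above a set limit at 5 µM in the primary screen, cut at about 50% in these data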;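 also: plate controls were negative control wells for no effect and 2.5 mM tranylcypromine positive control for full effect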
Target sequence (P33261 whole entry, looked up): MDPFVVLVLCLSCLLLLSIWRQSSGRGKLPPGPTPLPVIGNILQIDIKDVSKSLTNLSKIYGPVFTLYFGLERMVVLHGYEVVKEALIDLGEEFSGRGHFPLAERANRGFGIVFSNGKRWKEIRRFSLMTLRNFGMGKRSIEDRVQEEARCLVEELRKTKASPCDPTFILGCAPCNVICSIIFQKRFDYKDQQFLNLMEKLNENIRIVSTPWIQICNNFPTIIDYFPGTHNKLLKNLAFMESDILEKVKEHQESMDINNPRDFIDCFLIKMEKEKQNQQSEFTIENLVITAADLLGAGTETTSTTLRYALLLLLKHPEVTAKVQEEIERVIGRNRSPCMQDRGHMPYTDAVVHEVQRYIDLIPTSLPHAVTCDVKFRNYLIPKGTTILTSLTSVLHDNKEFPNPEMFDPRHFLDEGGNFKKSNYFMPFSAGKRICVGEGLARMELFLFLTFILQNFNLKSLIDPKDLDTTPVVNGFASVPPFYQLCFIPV
CYP2C19 act – increases human CYP2C19 enzyme activity; P33261; recombinant CYP2C19, luciferin-H EGE luminescence; stronger effect = higher value; 0 = fully inhibited enzyme, 1 = untreated enzyme; activation factor at 5 µM; 96,000 tested, under 10 active;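 active = activation factor of at least 2 at 5 µM in the primary screen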;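 also: 0 = wells with 2.5 mM tranylcypromine and 1 = vehicle-only wells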
CYP2C9 activ – CYP2C9 (human) activation | P11712 | recombinant CYP2C9, luciferin-H conversion, luminescence; stronger effect = higher value; factor 1 = untreated enzyme, 0 = blocked | activation factor at 5 µM | 1.4% of 96,000 active | AID 1024;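 active = activation factor of 2 or more for CYP2C9 at a 5 µM dose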;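 also: 0 = sulfaphenazole-blocked wells and 1 = vehicle-only wells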
EphB4 antag – EphB4-ephrin-B2 interaction antagonism | 0.15% of 97,000 active | P54760 | inhibition, % at 7 µM | EphB4 LBD / TNYL-RAW-Alexa532 peptide, fluorescence polarization;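 active = inhibition above the screen-wide mean inhibition plus 3 SD, cut at about 15% in these data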;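 also: 0% = DMSO wells and 100% = excess unlabeled TNYL-RAW peptide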
CYP2C9 inh – blocks human cytochrome P450 2C9. P11712. CYP2C9 Supersomes, luciferin-H conversion, luminescence. inhibition, % at 5 µM. 20% of 96,000 active;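 active = blocking of liver enzyme CYP2C9 beyond about 50% at 5 µM, limit read from the data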
The depositor's hits bear a star; x = no result given.

SMILES	CYP2C19 inh	CYP2C19 act	CYP2C9 activ	EphB4 antag	CYP2C9 inh
CC(C)c1nc(SCc2c(F)cccc2Cl)c2c(=O)n(C)c(=O)n(C)c2n1	1	1	0.3	-8	67*
O=C1C=C(NCc2ccco2)C2(CCCCC2)O1	8	0.9	0.9	6	7
CCN(CC)C(=O)C1CCCN(C(=O)Nc2ccc3nsnc3c2)C1 (stereo unspecified)	59*	0.4	0.8	-4	25
Cc1ccc(S(=O)(=O)N(CC(O)CN(C)C)c2ccccc2)cc1 (stereo unspecified)	-5	1	0.7	-5	25
Cc1csc(OCc2ccc(C#N)cc2)n1	93*	0.1	0.8	-8	24
Cc1ccccc1NC(=O)CSc1nc2c(c(-c3ccco3)c1C#N)CCCC2	43	0.6	0.7	-3	27
CCOC(=O)c1c(CN2CCOCC2)n(-c2ccccc2)c2cc(Br)c(OC)cc12	52*	0.5	0.2	6	78*
CCC(=O)Nc1ccc(S(=O)(=O)N2CCCCC2)cc1OC	67*	0.3	2.4*	-7	-142
Cc1cccc2c(=O)c(C(=O)NCc3cccs3)c[nH]c12	x	x	x	0	x
O=C(Nc1sc2c(c1C(=O)O)CCC2)c1ccco1	62*	0.4	0.5	3	53*
CCOC(=O)c1[nH]c(C)c(C(=O)N(C)Cc2ccccc2)c1C	49	0.5	0.7	-5	30
Cc1nn(Cc2ccc(C(=O)Nc3ccccc3C(F)(F)F)o2)c(C)c1Br	91*	0.1	0.6	1	35
O=C(Nc1cccc(Cl)c1)C1CCCN(S(=O)(=O)c2ccc(F)cc2)C1 (stereo unspecified)	23	0.8	0.9	4	13
CCCNC(=O)COC(=O)c1ccccc1OCc1ccc(Cl)cc1	87*	0.1	0.2	-2	78*
O=C(COC(=O)Cc1ccc(S(=O)(=O)N2CCCCC2)s1)Nc1ccc2c(c1)OCO2	66*	0.3	0	-6	98*
CCOC(=O)CCn1nc(-c2ccc(Cl)cc2)cc1N	79*	0.2	0.6	-4	38
COC(=O)c1cc(OC)c(OC)cc1NC(=S)N1CCN(Cc2ccccc2)CC1	100*	0	0.6	2	44
Cc1ccc(SC(C)c2nc(-c3ccccc3)no2)cc1 (stereo unspecified)	90*	0.1	0.2	0	85*
Cc1ccc(C)c(N(CC(=O)NC2CCCC2)C(=O)c2cc3cc4cccc(C)c4nc3s2)c1	18	0.8	0	3	96*
Cn1c(=O)c(=O)n(C)c2cc(S(=O)(=O)N3CCN(Cc4ccccc4)CC3)ccc21	-2	1	0.5	3	51*
CCCCn1c(=O)[nH]c(=O)c2c1nc(-c1ccsc1)n2Cc1ccccc1	18	0.8	1	1	5
O=C(COc1cccc2ccccc12)NNC(=O)[C@@H]1CCCC[C@@H]1C(=O)O	33	0.7	1.7	-3	-72
CN1CCN(c2ccccc2NC(=O)c2ccc(-c3ccc(Cl)cc3Cl)o2)CC1	27	0.7	0.5	-2	47
O=C(CSc1nc2ccccc2[nH]1)Nc1cc(C(F)(F)F)ccc1N1CCOCC1	99*	0	0	-8	99*
CNc1oc(-c2ccco2)nc1C#N	4	1	0.6	-4	37
SMILES	CYP2C19 inh	CYP2C19 act	CYP2C9 activ	EphB4 antag	CYP2C9 inh
CCC(CC)C(=O)Nc1cccc(C(=O)NCCc2ccc(S(N)(=O)=O)cc2)c1	78*	0.2	0.1	-5	90*
Cc1ccc(C(=O)CSc2nsc(C)c2C#N)cc1	30	0.7	1	0	1
Cc1cc(C)n(-c2nc(SCCN(C)C)c3c4c(sc3n2)CCCC4)n1	6	0.9	0.9	1	12
N#CCCN/N=C(\Cc1nc2ccccc2[nH]1)c1ccccc1	16	0.8	0.8	6	23
Cc1oc(-c2cccs2)nc1CS(=O)CC(=O)NC1CCCCCC1 (stereo unspecified)	8	0.9	0.9	-6	14
CC1(C)CC(=O)c2sc(NC(=O)CN3C(=O)CCC3=O)nc2C1	10	0.9	1.1	-2	-9
Cc1ccc(C2C(C#N)=C(N)Oc3cc4c(cc32)OCO4)cc1 (stereo unspecified)	72*	0.3	0.3	-5	74*
COc1ccc(CNC(=O)COC(=O)c2n[nH]c3ccccc23)cc1OC	x	x	x	1	x
CC(C)Cc1nnc(NC(=O)c2cc(-c3ccccc3)nc3ccccc23)s1	44	0.6	0.7	1	32
COc1ccc(NCc2ccc3c(c2)OCO3)cc1Cl	98*	0	0.1	-1	86*
O=S1(=O)CC(NCc2ccccc2)C(Nc2ccccc2)C1 (stereo unspecified)	86*	0.1	0.6	1	37
O=C(NCc1cccnc1)Nc1ccc(F)cc1F	10	0.9	1.3	2	-25
COC(=O)c1ccc(CSc2nnc3c(Cl)cc(Cl)cn23)o1	82*	0.2	1	-7	3
Cc1ccccc1S(=O)(=O)Cc1ccc(C(=O)NCc2cccs2)o1	40	0.6	0.6	6	44
CCOC(=O)N1CCC(n2c(=S)[nH]c3ccccc3c2=O)CC1	14	0.9	0.2	0	81*
CCC/C(O)=C1\C(=O)CC(C)(C)CC1=NCCO	-10	1.1	1.3	x	-33
Cc1ccc2[nH]c(=O)c(CN(Cc3ccc4c(c3)OCO4)Cc3nnnn3Cc3ccco3)cc2c1	99*	0	0	-3	99*
COc1ccc(NC(=O)c2ccccn2)cc1	26	0.7	0.8	-5	20
COc1ccc(CC(=O)NCc2ccc3c(c2)OCO3)cc1	97*	0	0.3	3	69*
COc1ccc(N2CCN(CCCNC(=O)Nc3ccccc3)CC2)cc1	47	0.5	0.7	9	31
O=C(OCC(=O)N1CCN(C(=O)c2ccco2)CC1)c1cc(-c2ccco2)nc2ccccc12	13	0.9	0.7	-3	28
COc1cccc(C(=O)Nc2c3c(nn2-c2cccc(C)c2C)CS(=O)C3)c1OC (stereo unspecified)	13	0.9	0.9	5	14
COc1ccc(CNC(=O)CN2C(=O)C3CCCN3c3ncc(Cl)cc32)cc1 (stereo unspecified)	82*	0.2	0.5	-2	52*
c1coc(CNc2nc(-c3ccncc3)cs2)c1	x	x	x	1	x
CCCCOc1ccc(S(=O)(=O)NNC(=O)C2Cc3c(ccc4ccccc34)O2)cc1 (stereo unspecified)	13	0.9	0.6	4	38
O=C(CCCC(=O)N(CC(=O)NC1CCCCC1)Cc1ccc2c(c1)OCO2)Nc1ccccn1	65*	0.4	0.4	-3	64*
Cc1ccc(C(=O)N/C(=C/c2ccc(-c3cc(C(F)(F)F)ccc3Cl)o2)C(=O)NCc2cccnc2)cc1	39	0.6	0.4	-1	58*
COC(=O)c1ccc(COC(=O)CCc2nc(-c3ccccc3)c(-c3ccccc3)o2)cc1	67*	0.3	0.1	-1	86*
